The supplement of paper PMC6279402
Structures can show the parent of a compound that is named as a salt. ± gives the standard deviation of the averaged measurements.

Tested on: A549
Assay: relative viability (normalised to negative control = 1, bortezomib = 0) (fraction); higher = less cytotoxic
Settings: inflammatory serum-free RHB-A with cytokines + LPS, 5 d + 24 h CellTiter-Blue
Procedure: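 A549 KRAS-mutant NSCLC cells, pre-treated 5 µM GSK126 or vehicle (DMSO), were seeded at 250 cells/well in 384-well plates in serum-free RHB-A medium with inflammatory cytokines/LPS and treated with Selleck kinase inhibitor and NCI oncology compounds at 30 or 300 nM in triplicate, refreshed at 48 h. Viability was read by CellTiter-Blue after 5 d plus 24 h and normalised per plate with cellHTS2 (mean of bortezomib positive control = 0, mean of negative control = 1).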

[1] = compound 30 nM, GSK126 pretreatment: 5 uM GSK126
[2] = compound 30 nM, GSK126 pretreatment: none (vehicle)
[3] = compound 300 nM, GSK126 pretreatment: 5 uM GSK126
[4] = compound 300 nM, GSK126 pretreatment: none (vehicle)

Structure (SMILES) | relative viability [1] | relative viability [2] | relative viability [3] | relative viability [4]
CO[C@@]12[C@H](COC(N)=O)C3=C(C(=O)C(C)=C(N)C3=O)N1C[C@@H]1N[C@@H]12 [Mitomycin; Mitomycin C] | 0.827 ± 0.16 | 0.845 ± 0.092 | 0.58 ± 0.1 | 0.47 ± 0.05
COc1ccc2c3n(c(=NC(=O)c4cccnc4)nc2c1OC)CCN3 | 0.7 ± 0.049 | 0.75 ± 0.044 | 0.578 ± 0.14 | 0.735 ± 0.031
C[C@@H](Oc1cc(-n2cnc3ccc(CN4CCN(C)CC4)cc32)sc1C(N)=O)c1ccccc1C(F)(F)F | 0.481 ± 0.028 | 0.326 ± 0.05 | 0.517 ± 0.02 | 0.363 ± 0.072
O=C(c1ccc(OCCN2CCCCC2)cc1)c1c(-c2ccc(O)cc2)sc2cc(O)ccc12 [Raloxifene HCl; Raloxifene hydrochloride] | 0.955 ± 0.064 | 0.897 ± 0.094 | 0.961 ± 0.043 | 0.987 ± 0.058
CNC(=O)c1cc(COc2nnc(Nc3ccc(Cl)cc3)c3ccoc23)ccn1 [Telatinib (BAY 57-9352)] | 0.896 ± 0.11 | 0.887 ± 0.073 | 0.967 ± 0.13 | 0.91 ± 0.13
Nc1nccc(Oc2ccc(NC(=O)c3c[nH]cc(-c4ccc(F)cc4)c3=O)cc2F)c1Cl | 0.87 ± 0.13 | 0.882 ± 0.16 | 1.14 ± 0.15 | 1.12 ± 0.18
O=c1c(O)c(-c2ccc(O)c(O)c2)oc2cc(O)cc(O)c12 [QUERCETIN; Quercetin(Sophoretin); Quercetin dihydrate] | 0.89 ± 0.032 | 0.911 ± 0.052 | 0.961 ± 0.11 | 0.945 ± 0.058
O=C(c1ccc(/C=C/c2n[nH]c3ccccc23)cc1)N1CCNCC1 | 0.843 ± 0.022 | 0.862 ± 0.046 | 0.957 ± 0.065 | 1.04 ± 0.091
OCCn1cc(-c2ccc3c(c2)CC/C3=N\O)c(-c2ccncc2)n1 | 0.948 ± 0.11 | 0.989 ± 0.093 | 1.03 ± 0.21 | 1.14 ± 0.16
COc1cccc2c1C(=O)c1c(O)c3c(c(O)c1C2=O)C[C@@](O)(C(=O)CO)C[C@@H]3O[C@H]1C[C@H](N)[C@H](O)[C@H](C)O1 [Doxorubicin hydrochloride; 4'-Epiadriamycin; Doxorubicin HCl] | 0.967 ± 0.022 | 0.9737 ± 0.0065 | 0.454 ± 0.027 | 0.463 ± 0.075
